Measured values published in PubChem BioAssay AID1376 (SRMLSC, 2008).
Out of some 220,000 compounds screened, about 530 (0.24%) were called active. The sample as a whole holds a higher share of actives than the screen did. Entries with a potency or affinity are not part of this list. Values without a mark were called inactive. No stated cut-off is given here; in the data, active means inhibition above about 13%; inconclusive means no clear call, values can overlap the other calls; inactive means below that.

Target: Bifunctional protein GlmU (Mycobacterium tuberculosis (strain ATCC 25618 / H37Rv)) (UniProt P9WMN3)
Test: inhibition of mycobacterial GlmU enzyme – biochemical, glucosamine-1-phosphate acetyltransferase (AID 1376);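 further: 0% = complete reaction with vehicle and 100% = reaction without substrate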
Conditions: M. tuberculosis GlmU acetyltransferase enzyme assay; stronger effect = higher value;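 tested at 30 µM in the primary screen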

Chain of Bifunctional protein GlmU (Mycobacterium tuberculosis (strain ATCC 25618 / H37Rv)) (P9WMN3 whole entry, looked up): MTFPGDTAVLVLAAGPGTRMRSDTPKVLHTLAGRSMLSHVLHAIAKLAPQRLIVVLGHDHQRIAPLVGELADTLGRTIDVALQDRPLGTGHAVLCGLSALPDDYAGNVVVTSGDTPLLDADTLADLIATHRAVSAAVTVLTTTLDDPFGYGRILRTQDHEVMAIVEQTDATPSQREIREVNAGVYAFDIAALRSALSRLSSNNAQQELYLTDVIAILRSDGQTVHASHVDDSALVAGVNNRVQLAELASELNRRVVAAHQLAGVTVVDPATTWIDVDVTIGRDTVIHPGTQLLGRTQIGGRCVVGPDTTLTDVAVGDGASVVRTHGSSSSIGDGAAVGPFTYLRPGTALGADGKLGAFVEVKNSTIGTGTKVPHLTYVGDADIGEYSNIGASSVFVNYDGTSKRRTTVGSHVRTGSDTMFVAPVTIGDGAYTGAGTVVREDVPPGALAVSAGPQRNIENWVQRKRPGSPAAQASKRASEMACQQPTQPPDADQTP

Q: `CCOc1ccccc1CN1CCC(CO)(CCOc2ccccc2)CC1` was tested. Which inhibition did it give?
A: -6.84%

Q: How did the inhibition turn out when `COc1ccc(-c2ccc(-c3noc(-c4ccco4)n3)c(OC)n2)cc1` was run?
A: 1.18%

Q: For `COc1ccccc1C(=O)O/N=C(\N)c1ccccn1`, which inhibition is on record?
A: 6.05%

Q: With `N#Cc1c(N2CCCCC2)nc(N)c2c(N)nc(SCC(=O)O)cc12` as the compound, how does the inhibition read?
A: 13.1% (active)

Q: For `Cc1cc(/C=C2/C(=N)N3C(c4ccccc4)=CSC3=NC2=O)c(C)n1-c1ccccc1`, which inhibition is on record?
A: -4.29%

Q: Which inhibition does the source give for `Cc1cc(=O)cc(C)n1-c1ccc(Cl)cc1` here?
A: 1.93%

Q: For `CCOC(=O)CNC(=O)CSc1nc2sc(C)c(C)c2c(=O)n1C`, which inhibition is on record?
A: 15% (active)

Q: How did the inhibition turn out when `CCc1ccc(N2CCN(C(=O)N3CCOCC3)CC2)cc1` was run?
A: -4.7%

Q: For `O=C(Cc1ccc([N+](=O)[O-])cc1)NCc1ccc2c(c1)OCO2`, which inhibition is on record?
A: -3.22%

Q: With `O=C(CCn1c(=O)[nH]c2ccccc2c1=O)N1CC=C(c2ccccc2)CC1` as the compound, how does the inhibition read?
A: 1.07%

Q: `COc1ccc(C(=O)N2CCCC(c3nc(-c4cccs4)no3)C2)cc1` (stereo not given) was tested. Which inhibition did it give?
A: -2.88%

Q: With `Cc1nn(Cc2c(Cl)cccc2Cl)c(C)c1NC(=O)CCCn1nc([N+](=O)[O-])c(Cl)c1C` as the compound, how does the inhibition read?
A: 0.47%

Q: How did the inhibition turn out when `CNCc1nc2ccccc2[nH]1` was run?
A: 2.1%

Q: Which inhibition does the source give for `CC1CCc2ccc(F)cc2N1S(=O)(=O)c1cccs1` (stereo not given) here?
A: 3.23%

Q: For `O=C1S/C(=C\C=C\c2ccco2)C(=O)N1c1ccccc1`, which inhibition is on record?
A: 6.89%

Q: Which inhibition does the source give for `CCOC(=O)/C(C#N)=C/Nc1cc(OC)ccc1OC` here?
A: -9.19%

Q: With `CC(=O)CC(c1ccc([N+](=O)[O-])cc1)c1c(O)c2ccccc2oc1=O` (stereo not given) as the compound, how does the inhibition read?
A: 1.67%

Q: `CCCC(=O)Nc1cc(C(=O)O)ccc1S(=O)(=O)c1ccc(Cl)cc1` was tested. Which inhibition did it give?
A: 0.49%

Q: For `Cc1cccc(OCCNC(=O)c2ncn[nH]2)c1`, which inhibition is on record?
A: 1.93%

Q: Which inhibition does the source give for `C=CCN1C(=O)/C(=C/c2ccc(OC(C)=O)c(OCC)c2[N+](=O)[O-])SC1=S` here?
A: -0.95%

Q: `CC1CCCCN1CCNC(=O)CN1C(=O)COc2ccccc21` (stereo not given) was tested. Which inhibition did it give?
A: -1.43%

Q: Which inhibition does the source give for `CCC1=C(OC(=O)N(CC)CC)N2C(=O)OC(=NCC3CC3)[C@]2(C)[C@H]2C1=CC[C@H]1C(=O)N(CC)C(=O)[C@H]12` here?
A: 1.38%

Q: How did the inhibition turn out when `Cc1ccc(NC(=O)C2c3ccccc3Oc3ccccc32)nc1` was run?
A: -2.94%

Q: For `O=C(NCc1n[nH]c(=S)n1-c1cccc(C(F)(F)F)c1)c1ccc(S(=O)(=O)N2CCCC2)cc1`, which inhibition is on record?
A: -1.04%

Q: With `CC(C)=CC(=O)NCc1c(Cl)cccc1-n1cccc1` as the compound, how does the inhibition read?
A: 23.8% (active)
